USP28 inh: inhibitors of human USP28 deubiquitinase; actives 3% (n = 47,000); Ubiquitin carboxyl-terminal hydrolase 28 (Homo sapiens), Q96RU2; purified USP28, Ub-rhodamine cleavage fluorescence, 30 min; AID 1645857, 2021; inhibition, % at 25 µM
USP17 block: inhibitors of human USP17 deubiquitinase; Ubiquitin carboxyl-terminal hydrolase 17-like protein 5 (Homo sapiens), A8MUK1; purified USP17, Ub-rhodamine cleavage fluorescence, 3 h; inhibition, % at 50 µM; actives 6.5% (n = 47,000); AID 1645855, 2021
USP30 block: inhibitors of human USP30 deubiquitinase | Ubiquitin carboxyl-terminal hydrolase 30 (Homo sapiens), Q70CQ3 | purified USP30, Ub-rhodamine cleavage fluorescence | inhibition, % at 25 µM | actives 5.3% (n = 47,000)
Target sequence (Q70CQ3 whole entry, looked up): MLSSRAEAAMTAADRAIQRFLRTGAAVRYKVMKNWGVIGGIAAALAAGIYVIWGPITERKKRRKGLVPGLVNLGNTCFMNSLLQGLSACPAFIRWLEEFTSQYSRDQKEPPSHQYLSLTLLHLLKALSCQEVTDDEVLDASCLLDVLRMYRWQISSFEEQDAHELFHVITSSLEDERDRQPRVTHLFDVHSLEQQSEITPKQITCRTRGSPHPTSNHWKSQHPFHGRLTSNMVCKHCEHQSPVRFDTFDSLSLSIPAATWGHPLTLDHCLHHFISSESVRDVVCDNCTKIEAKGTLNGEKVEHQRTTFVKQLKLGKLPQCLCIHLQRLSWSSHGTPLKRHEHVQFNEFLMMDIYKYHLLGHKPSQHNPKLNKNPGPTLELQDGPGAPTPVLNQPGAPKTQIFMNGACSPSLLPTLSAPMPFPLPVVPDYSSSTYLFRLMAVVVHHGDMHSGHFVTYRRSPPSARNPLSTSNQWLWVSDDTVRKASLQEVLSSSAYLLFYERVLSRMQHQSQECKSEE
Hits are given with their value; 0 = inactive; - = no result shown. This is a sample that favours compounds with a hit; in the whole collection about 11% have one here. Cut-off read from the data, not from the text of the source: active = inhibition above about 30%; inactive = the rest.

SMILES	USP28 inh	USP17 block	USP30 block
CC(NC(=O)c1ccccc1)c1nc2ccccc2n1CC(=O)Nc1ccc(F)cc1 (stereo not drawn)	0	39.3	0
O=C(c1ccccn1)N1CCCCCC1c1cc(-c2ccc(F)cc2)on1 (stereo not drawn)	0	0	0
Cn1c(=O)c2c(nc3n(-c4ccccc4F)c(-c4ccccc4)cn23)n(C)c1=O	0	39	72
Cc1cc(C)nc(NS(=O)(=O)c2ccc(F)c3ccccc23)c1	0	0	0
COc1ccccc1CCNC(=O)c1ccc(COc2ccc3c(c2)CCC3)cc1	0	0	0
O=C(NC1(O)C(=O)c2ccccc2C1=O)c1cccc2c1-c1ccccc1C2=O	0	91.2	45.2
COc1ccc(-c2cc3nc(NCCc4ccc(S(N)(=O)=O)cc4)ccn3n2)cc1	0	40.8	0
O=C(Nc1ccccc1)N1CCCn2c(nc3ccccc32)C1	0	0	0
CCc1noc(-c2ccc(OCC(=O)Nc3ccc(C)cc3C)cc2)n1	0	51	0
COCC1c2c(cnn2CC2CC2)CCN1C(=O)c1cscn1 (stereo not drawn)	0	0	0
CC1CSc2ccc(S(=O)(=O)Nc3cccc(F)c3)cc2NC1=O (stereo not drawn)	-	0	-
CC(C)CNC(=O)C1CCN(c2ccc(-c3ccc(F)cc3)nn2)CC1	-	0	-
CCN(c1ccccc1)S(=O)(=O)N1CCCC(C(=O)NCc2ccc(F)cc2)C1 (stereo not drawn)	0	-	0
COc1ccc(C2C3=C(CC(c4ccco4)CC3=O)Nc3ccccc3N2C(C)=O)cc1 (stereo not drawn)	0	37.8	0
CCN1CCN(C(=O)Cn2cc(C)nn2)CC(Cc2ccc(-c3ccccc3F)cc2)C1=O (stereo not drawn)	0	0	0
COc1ccc(C2c3[nH]c4ccccc4c3C[C@@H]3C(=O)N(C4CCCCC4)CC(=O)N23)cc1 (stereo partly drawn)	0	0	0
O=C1CC2C3CCC(=O)c4c(O)ccc(c43)C2(O)c2cccc(O)c21 (stereo not drawn)	36.9	46.9	0
CCC(C)n1c(-c2ccccc2F)nc2nc3ccccc3nc21 (stereo not drawn)	36.8	0	35.4
COCCCN1CCS(=O)(=O)c2c(Cl)c(F)nc(Oc3ccc(C#N)cc3)c21	0	80	0
O=C(NCc1cnn2ccccc12)c1ccc(Cn2ccnc2)cc1	0	0	0
CCn1ncc(S(=O)(=O)Nc2ccc(-c3ccccc3OC)cc2)c1C	0	0	0
COc1ccc(CC(=O)Nc2nonc2-c2ccc(OC)c(OC)c2)cc1	0	0	0
CN(C)C(=O)CN1CC[C@@H]2Oc3ccccc3S(=O)(=O)N(Cc3ccccc3)[C@H]2CC1	0	0	0
O=C(c1cnn2cccnc12)N1CCn2c(nnc2C2CC2)C1	0	0	0
COc1ccccc1Cc1nnc(C2(C)CCOCC2)o1	0	0	0
SMILES	USP28 inh	USP17 block	USP30 block
O=C(CSc1n[nH]c(-c2cc(Br)ccc2O)n1)NCCc1ccccc1	0	38	0
O=C(NCc1cccc(Br)c1)c1ccc(-c2cccnc2)nc1	0	0	0
COc1ccc(CNC(=O)c2cc(-c3ccccn3)n[nH]2)cc1	0	0	0
O=C(NCCCO)c1cc2c(cn1)[nH]c1ccccc12	0	0	0
CCN1CCN(c2ncc(-c3cc(=O)[nH]c(Nc4nc(C)c5cc(C)ccc5n4)n3)c(C)n2)CC1	0	0	0
CCN1CCN(CCNC(=O)c2cc3cn(C4CC4)cc3s2)CC1	0	0	0
COc1ccc(S(=O)(=O)N2CCOC(c3cnccn3)C2)cc1 (stereo not drawn)	0	0	0
COc1ccc(OC)c(C2=NO[C@]3(C(=O)Nc4ccccc43)[C@H]2C(=O)c2ccc(OC)c(OC)c2)c1	0	0	0
COc1ccc(CCn2c(-c3ccccc3)cn3c4c(=O)n(C)c(=O)n(C)c4nc23)cc1OC	0	0	39
Cn1c(=O)c2c(nc(CN3CCc4ccccc4C3)n2CC(N)=O)n(C)c1=O	0	0	0
COc1cc(OC)cc(C(=O)NCc2[nH]nc3ccccc23)c1	31	0	0
O=C(NCc1ccccc1F)c1c(O)c2cnn(Cc3ccccc3)c2[nH]c1=O	0	32.1	0
O=C(c1cn(-c2cccc(F)c2)nn1)N1CCc2ccccc2C1	0	55.1	0
Cn1c(-c2nnc(SCC(=O)Nc3ccc4c(c3)OCO4)o2)cc2ccccc21	0	0	0
CCn1cc2c(n1)c(=O)n(Cc1ccccc1)c(=O)n2CC(=O)Nc1ccc(OC)cc1	0	80.4	39.0
CCOc1ccc(NC(=O)Cn2c(=O)n(Cc3ccncc3)c(=O)c3ncccc32)cc1	0	0	0
CC(=O)Nc1c(-c2ccc(F)cc2)c(C)nn1-c1ccc(C(=O)NCc2ccccn2)cc1	0	0	0
CCCCCC(=O)N1c2ccccc2NC2=C(C(=O)CC(c3ccco3)C2)C1c1cc(OC)c(OC)c(OC)c1 (stereo not drawn)	0	34.3	0
O=C(NCc1cc(F)cc(F)c1)c1csc(C(=O)NC2CC2)n1	0	0	0
